ChEMBL document CHEMBL5724796, “Tm Shift (DSF) assay results for EUbOPEN Chemogenomics Library” (2024)
Residues, ends and D or L forms follow the SMILES beside them.

Legend:
Conditions in all cases: Compound concentration 20.0 uM
[1] = target: Tyrosine-protein kinase ABL1 (Homo sapiens) (UniProt P00519)
[2] = target: Bromodomain-containing protein 4 (Homo sapiens) (UniProt O60885)
[3] = target: Cyclin-dependent kinase 2 (Homo sapiens) (UniProt P24941)
[4] = target: Casein kinase I isoform delta (Homo sapiens) (UniProt P48730)
[5] = target: Glycogen synthase kinase-3 beta (Homo sapiens) (UniProt P49841)
[6] = target: Mitogen-activated protein kinase 1 (Homo sapiens) (UniProt P28482)
[7] = target: T1, Aurora kinase A (Homo sapiens) (UniProt O14965)
T1 sequence (whole entry): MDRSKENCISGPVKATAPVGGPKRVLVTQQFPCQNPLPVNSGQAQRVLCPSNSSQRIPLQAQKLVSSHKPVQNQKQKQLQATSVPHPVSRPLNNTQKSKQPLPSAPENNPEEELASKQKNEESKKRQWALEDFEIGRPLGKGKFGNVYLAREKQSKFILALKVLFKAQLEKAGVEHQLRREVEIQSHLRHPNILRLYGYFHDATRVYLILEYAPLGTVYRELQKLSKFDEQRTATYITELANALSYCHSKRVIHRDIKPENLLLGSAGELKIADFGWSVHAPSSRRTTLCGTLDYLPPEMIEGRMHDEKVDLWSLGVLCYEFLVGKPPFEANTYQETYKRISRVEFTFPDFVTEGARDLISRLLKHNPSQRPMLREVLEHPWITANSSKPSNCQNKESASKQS

[8] = target: T2, Transcription intermediary factor 1-alpha (Homo sapiens) (UniProt O15164)
T2 sequence (whole entry): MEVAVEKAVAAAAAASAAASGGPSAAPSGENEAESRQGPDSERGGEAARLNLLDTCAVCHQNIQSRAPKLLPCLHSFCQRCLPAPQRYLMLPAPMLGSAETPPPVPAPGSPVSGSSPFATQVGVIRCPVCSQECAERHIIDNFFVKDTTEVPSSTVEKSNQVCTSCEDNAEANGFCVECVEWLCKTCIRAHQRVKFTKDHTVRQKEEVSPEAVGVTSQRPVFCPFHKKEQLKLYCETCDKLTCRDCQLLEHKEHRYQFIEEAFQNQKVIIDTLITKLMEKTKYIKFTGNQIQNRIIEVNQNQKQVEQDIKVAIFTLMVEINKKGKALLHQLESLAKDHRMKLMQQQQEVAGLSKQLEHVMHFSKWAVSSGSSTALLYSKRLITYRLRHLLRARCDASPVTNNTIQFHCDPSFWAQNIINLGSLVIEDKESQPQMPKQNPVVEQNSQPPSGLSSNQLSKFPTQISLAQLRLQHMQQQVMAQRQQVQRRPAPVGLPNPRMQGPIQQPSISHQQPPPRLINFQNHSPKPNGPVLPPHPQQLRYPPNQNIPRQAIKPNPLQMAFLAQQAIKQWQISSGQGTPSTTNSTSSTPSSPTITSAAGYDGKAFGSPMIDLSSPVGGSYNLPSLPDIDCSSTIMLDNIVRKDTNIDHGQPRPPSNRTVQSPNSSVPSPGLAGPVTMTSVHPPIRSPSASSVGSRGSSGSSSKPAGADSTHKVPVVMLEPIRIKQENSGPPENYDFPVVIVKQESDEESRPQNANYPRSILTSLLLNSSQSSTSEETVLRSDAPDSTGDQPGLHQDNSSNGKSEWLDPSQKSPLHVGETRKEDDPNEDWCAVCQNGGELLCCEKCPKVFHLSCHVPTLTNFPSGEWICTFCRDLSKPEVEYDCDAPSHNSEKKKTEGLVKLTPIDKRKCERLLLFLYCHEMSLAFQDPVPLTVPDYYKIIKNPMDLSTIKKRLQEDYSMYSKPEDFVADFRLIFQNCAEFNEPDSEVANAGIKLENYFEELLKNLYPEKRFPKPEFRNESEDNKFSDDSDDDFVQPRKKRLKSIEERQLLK

Sequence of Mitogen-activated protein kinase 1 (Homo sapiens) (P28482 whole entry): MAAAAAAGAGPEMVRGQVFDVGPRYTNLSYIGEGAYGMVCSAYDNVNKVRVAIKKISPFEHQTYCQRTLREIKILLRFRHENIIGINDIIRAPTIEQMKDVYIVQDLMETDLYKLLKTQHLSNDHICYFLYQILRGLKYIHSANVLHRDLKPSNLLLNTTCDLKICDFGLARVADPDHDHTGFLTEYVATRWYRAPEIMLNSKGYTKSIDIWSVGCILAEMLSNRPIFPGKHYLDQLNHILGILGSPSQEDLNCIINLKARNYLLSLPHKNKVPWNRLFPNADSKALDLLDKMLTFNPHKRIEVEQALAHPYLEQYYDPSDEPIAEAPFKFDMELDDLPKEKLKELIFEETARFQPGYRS
Sequence of Casein kinase I isoform delta (Homo sapiens) (P48730 whole entry, looked up, canonical isoform): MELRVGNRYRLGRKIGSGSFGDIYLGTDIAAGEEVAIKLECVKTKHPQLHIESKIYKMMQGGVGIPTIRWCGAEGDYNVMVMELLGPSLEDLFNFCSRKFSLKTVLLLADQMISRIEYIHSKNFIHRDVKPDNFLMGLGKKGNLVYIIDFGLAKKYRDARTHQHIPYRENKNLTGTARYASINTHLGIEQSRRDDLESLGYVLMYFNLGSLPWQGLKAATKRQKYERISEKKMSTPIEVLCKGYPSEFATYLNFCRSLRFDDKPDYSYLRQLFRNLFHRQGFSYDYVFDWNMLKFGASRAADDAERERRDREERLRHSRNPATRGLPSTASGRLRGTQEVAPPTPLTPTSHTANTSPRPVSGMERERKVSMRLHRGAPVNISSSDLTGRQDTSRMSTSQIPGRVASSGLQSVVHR
Sequence of Tyrosine-protein kinase ABL1 (Homo sapiens) (P00519 whole entry): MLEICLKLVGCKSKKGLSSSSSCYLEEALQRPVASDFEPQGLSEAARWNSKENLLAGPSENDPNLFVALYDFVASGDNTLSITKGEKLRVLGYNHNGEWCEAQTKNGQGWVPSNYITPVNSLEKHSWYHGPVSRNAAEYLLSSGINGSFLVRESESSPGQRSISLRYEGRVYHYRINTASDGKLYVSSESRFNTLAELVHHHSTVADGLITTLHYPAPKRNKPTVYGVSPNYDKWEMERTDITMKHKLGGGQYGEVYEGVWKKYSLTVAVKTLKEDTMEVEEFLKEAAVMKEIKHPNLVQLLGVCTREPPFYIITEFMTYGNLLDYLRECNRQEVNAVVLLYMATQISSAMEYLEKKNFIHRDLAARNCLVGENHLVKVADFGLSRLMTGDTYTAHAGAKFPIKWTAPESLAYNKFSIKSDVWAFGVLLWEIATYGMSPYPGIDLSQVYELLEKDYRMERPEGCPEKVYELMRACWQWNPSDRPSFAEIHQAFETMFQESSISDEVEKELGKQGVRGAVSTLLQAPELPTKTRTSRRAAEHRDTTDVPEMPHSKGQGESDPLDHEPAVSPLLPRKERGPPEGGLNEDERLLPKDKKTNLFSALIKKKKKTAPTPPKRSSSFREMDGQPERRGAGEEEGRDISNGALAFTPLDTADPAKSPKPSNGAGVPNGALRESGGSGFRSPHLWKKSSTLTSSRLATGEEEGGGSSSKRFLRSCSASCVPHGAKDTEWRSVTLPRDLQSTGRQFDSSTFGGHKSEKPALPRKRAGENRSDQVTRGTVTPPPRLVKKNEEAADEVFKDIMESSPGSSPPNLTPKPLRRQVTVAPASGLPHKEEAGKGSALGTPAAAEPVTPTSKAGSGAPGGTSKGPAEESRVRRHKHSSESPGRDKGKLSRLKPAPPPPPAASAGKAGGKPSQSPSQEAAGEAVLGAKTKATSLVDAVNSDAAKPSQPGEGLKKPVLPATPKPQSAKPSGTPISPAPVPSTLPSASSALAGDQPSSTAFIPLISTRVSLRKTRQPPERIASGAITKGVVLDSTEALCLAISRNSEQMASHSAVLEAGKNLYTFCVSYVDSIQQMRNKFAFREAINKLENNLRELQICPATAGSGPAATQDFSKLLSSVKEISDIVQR
Sequence of Glycogen synthase kinase-3 beta (Homo sapiens) (P49841 whole entry, looked up): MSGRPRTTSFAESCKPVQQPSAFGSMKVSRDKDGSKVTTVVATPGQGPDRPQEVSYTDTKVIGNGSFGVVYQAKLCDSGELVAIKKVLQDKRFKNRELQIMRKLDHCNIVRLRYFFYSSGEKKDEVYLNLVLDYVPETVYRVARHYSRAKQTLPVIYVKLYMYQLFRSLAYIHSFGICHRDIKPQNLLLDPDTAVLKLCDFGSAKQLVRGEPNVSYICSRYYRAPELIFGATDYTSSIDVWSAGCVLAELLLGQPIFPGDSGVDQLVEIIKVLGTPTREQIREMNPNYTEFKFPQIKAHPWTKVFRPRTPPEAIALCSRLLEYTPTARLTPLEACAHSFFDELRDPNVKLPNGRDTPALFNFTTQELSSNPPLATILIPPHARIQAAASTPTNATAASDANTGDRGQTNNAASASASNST

Row | SMILES | ΔTm [1] [°C] | ΔTm [2] [°C] | ΔTm [3] [°C] | ΔTm [4] [°C] | ΔTm [5] [°C] | ΔTm [6] [°C] | ΔTm [7] [°C] | ΔTm [8] [°C]
1 | c1ccc(Cn2c(-c3ccc(OC[C@H](C4CCNCC4)n4c(-c5ccccc5)nc5ccccc54)cc3)nc3ccccc32)cc1 | -1.84 | -6.29 | -1.5 | -0.34 | -3.92 | 0 | 0 | -1.18
2 | CN1CCc2c(n(Cc3ccc(C(=O)NO)cc3)c3ccccc23)C1 | 0.24 | -1.44 | 0.56 | -0.06 | -0.89 | 0.14 | -0.37 | -1.21
3 | COc1cccc(-c2nccc3c2CN(c2ccccc2)C3=O)c1 | 0.76 | -1.35 | -1.3 | 0.41 | -2.56 | -4.49 | -4.93 | -1.44
4 | COc1ccc(CNc2nc(N3CCC[C@H]3CO)ncc2C(=O)NCc2ncccn2)cc1Cl | 0.44 | -1.19 | -0.26 | 0.12 | 0.12 | 0.04 | -1.84 | -0.51
5 | CC(=O)Nc1ccc(C(=O)Nc2ccc(F)cc2N)cc1 | 2.43 | -2.84 | -0.66 | 0.17 | -3.79 | -0.66 | -2.46 | -0.15
6 | Cc1c(Nc2ccc(S(=O)(=O)N3CCN(C)CC3)cc2F)nc2ccc(-c3cnn(C4CC4)c3)cn2c1=O | 0.73 | -2.59 | 0.26 | -0.28 | 0.08 | 0.06 | -1.87 | -1.92
7 | Cc1cc(C)nc(SCC(=O)Nc2ncc(Cc3cccc4ccccc34)s2)n1 | 1.25 | -0.67 | 0.38 | 5.19 | -0.21 | -4.06 | -1.18 | 5.54
8 | CN(C)Cc1ccc(S(=O)(=O)n2ccc(/C=C/C(=O)NO)c2)cc1 | 0.75 | -1.99 | 0.61 | 0.25 | -0.79 | -0.07 | -0.28 | -1.27
9 | COc1ccc(/C=C/C(=O)NO)c(-c2ccc(-c3ccccc3)cc2)c1 | -1.93 | 2.27 | 0.43 | -0.46 | 3.08 | -9.33 | 2.77 | 3.31
10 | Cc1ccc(C(=O)Nc2ccc(S(=O)(=O)O)c3cc(S(=O)(=O)O)cc(S(=O)(=O)O)c23)cc1NC(=O)c1cccc(NC(=O)Nc2cccc(C(=O)Nc3cc(C(=O)Nc4ccc(S(=O)(=O)O)c5cc(S(=O)(=O)O)cc(S(=O)(=O)O)c45)ccc3C)c2)c1 | 0.88 | -5.41 | -2.98 | -1.4 | -0.55 | -0.68 | 0 | -1.19
11 | CS(=O)(=O)N1CCN(C(=O)c2cnc3ccc(F)cc3c2-c2ccc(C3(C#N)CC3)cc2)CC1 | 0.07 | 1.15 | 0.13 | 0.11 | 3.18 | 0.08 | -1.44 | 0.3
12 | Nc1ccc(-c2cccs2)cc1NC(=O)c1ccc(NC=O)cc1 | 0.87 | 2.75 | 1.18 | -0.53 | -0.36 | 0.54 | 0.14 | 1.27
13 | CC(=O)N[C@H](C(=O)N[C@@H](CC(=O)O)C(=O)N[C@H](C(=O)N[C@@H](C)C(=O)N[C@H](C=O)CC(=O)O)C(C)C)C(C)C (Ac-VDVAD-aldehyde) | 0.62 | -2.7 | -0.17 | -0.1 | 0.07 | 0 | -1.39 | -0.67
14 | Cc1nnn(C)c1-c1cnc2c3cc4cnn(C)c4cc3n([C@H](c3ccccc3)C3CCOCC3)c2c1 | 0.34 | 22.9 | -0.73 | 0.09 | -1.29 | 0.17 | -2.95 | 0.06
15 | CCn1ncc2c(NC3CCOCC3)c(-c3nnc(Cc4sc(C)nc4C)o3)cnc21 | 0.37 | -1.68 | -0.03 | 0.21 | -0.23 | 0.54 | -2.35 | 0.22
16 | COc1cc(C(C)C)c2c(c1)S(=O)(=O)N(COc1cc(=O)n3cccc(OCCN4CCCCC4)c3n1)C2=O | 0.26 | -2.34 | -0.17 | 0.5 | 0.26 | -0.23 | 2.88 | -1.28
17 | N=C(N)NC(=O)c1cnn(-c2cccc3ncccc23)c1C1CC1 | 0.57 | -3 | -0.15 | -0.36 | -0.31 | 0.09 | -2.42 | -0.58
18 | COc1ccc(C2C(C#N)=C(N)OC3=C2C(=O)CC(c2cccc4ccccc24)C3)cc1 (stereo not given) | 0.45 | -2.45 | -0.04 | -0.36 | -0.68 | 0.85 | -1.95 | 1.45
19 | CCCCNc1cc(C(=O)O)cc(S(N)(=O)=O)c1Oc1ccccc1 | 0.19 | -1.86 | -0.19 | 0.17 | -0.41 | 0.13 | 0.14 | 0.82
20 | C[C@H]1CCCN1Cc1nc2cc(NC(=O)c3ccc4c(cnn4C)c3)ccc2[nH]1 | 2.18 | -0.92 | 0.64 | 0.92 | -0.87 | 0.27 | -0.14 | -0.88
